This is an account of results in PubChem BioAssay AID624330 (Southern Research Specialized Biocontainment Screening …, 2012).

Out of some 340,000 compounds screened, about 2,100 (0.62%) were called active. A selection follows. Potency and affinity values are given separately. Values without a mark were called inactive.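 The calls were made as follows: active = first-screen hits whose inhibition reached a set limit at any dose in the follow-up dose series; inconclusive = inhibition above the set first-screen limit but never retested; inactive = the rest.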

In the test the target is Rac GTPase-activating protein 1 (Homo sapiens) (UniProt Q9H0H5). In words: blockers of MgcRacGAP-driven Rac1 GTP hydrolysis – biochemical, ADP Hunter fluorescence, primary and confirmatory, confirmation (AID 624330).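 Also: fluorescence reports GDP produced by GAP-driven GTP hydrolysis.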 Particulars: MgcRacGAP-stimulated Rac1 GTP hydrolysis, at 30 µM, hits give high values, GST-tagged Rac1 F28L mutant substrate.
Chain of Rac GTPase-activating protein 1 (Homo sapiens) (Q9H0H5 whole entry, looked up): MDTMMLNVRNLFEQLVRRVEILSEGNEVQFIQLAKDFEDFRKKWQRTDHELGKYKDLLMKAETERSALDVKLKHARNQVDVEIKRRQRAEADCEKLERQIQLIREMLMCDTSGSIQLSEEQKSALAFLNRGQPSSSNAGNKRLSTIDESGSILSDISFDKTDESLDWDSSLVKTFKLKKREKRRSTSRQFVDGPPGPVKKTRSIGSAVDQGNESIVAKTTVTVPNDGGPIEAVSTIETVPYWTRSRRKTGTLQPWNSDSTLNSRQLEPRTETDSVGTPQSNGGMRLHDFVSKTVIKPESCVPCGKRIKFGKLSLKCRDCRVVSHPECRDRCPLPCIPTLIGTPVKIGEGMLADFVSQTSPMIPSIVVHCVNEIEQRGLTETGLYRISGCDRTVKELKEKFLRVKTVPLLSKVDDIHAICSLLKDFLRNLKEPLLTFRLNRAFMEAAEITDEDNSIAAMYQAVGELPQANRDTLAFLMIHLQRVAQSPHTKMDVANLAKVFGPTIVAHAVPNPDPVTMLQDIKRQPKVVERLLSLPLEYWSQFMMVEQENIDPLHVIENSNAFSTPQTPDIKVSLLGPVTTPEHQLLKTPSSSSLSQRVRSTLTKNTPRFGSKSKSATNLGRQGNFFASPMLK
One may read the inhibition as the change of the read-out against control, counted positive when it falls. Turning to `COc1ccc(CN2C(=O)C(CC(=O)NCCCN(C)C)CC(C(=O)N(C)C)=C2C)cc1` (stereo not drawn), the inhibition was 12.7%.
The value for `Cc1sc2ncnc(N(C)Cc3cccs3)c2c1C` was 10.9%; that for `CN(CCc1ccccn1)c1ncnc2[nH]ncc12` was 6.58%; that for `COc1ccc(CNC(=O)CCCn2nc([N+](=O)[O-])cc2C)cc1` was 9%.
In the case of `O=C1c2ccccc2C(=O)N1c1nc(-c2cccs2)cs1` it was 13.9%; in that of `O=C1CCCCCCCN1Cc1ccccc1`, 1.03%; in that of `O=C1CCCCCN1Cc1ccccc1`, 3.56%.
The value for `COc1ccc(NC(=O)Nc2ccon2)cc1OC` was 7.89%.
As for `COc1ccc(CN2CCN(C(=O)c3ccco3)CC2)cc1OC`, the inhibition is 11.2%.
In the case of `FC(F)(F)c1ccc(CN2CCN(Cc3ccco3)CC2)cc1` it was 15.3%.
The value for `Cc1ccc(S(=O)(=O)N2CCN(Cc3ccco3)CC2)c(C)c1` was 3.78%; that for `COc1cc(OC)c(OC)cc1CN1CCN(Cc2ccco2)CC1` was 20.1%.
In the case of `CCc1ccc(S(=O)(=O)N2CCN(Cc3ccco3)CC2)cc1` it was 6.82%.
On to `COc1ccc(CN2CCN(Cc3ccco3)CC2)cc1`, for which the inhibition was 29.8%.
In the case of `Cc1cccc(CN2CCSCC2)c1` it was 23.8%.
In the case of `CCCc1ccc(S(=O)(=O)N2CCN(Cc3ccco3)CC2)cc1` it was 8.89%; in that of `CCc1sc(C(=O)NCCCN2CCCC2=O)cc1Br`, -10%; in that of `Cc1ccc(C)c(S(=O)(=O)N2CCN(C(=O)CSc3ccccc3)CC2)c1`, 8.52%.
Turning to `CC(Sc1nnc(-c2ccncc2)n1C)C(=O)NCC1CCCO1` (stereo not drawn), the inhibition is 1.73%.
With `CN(C)CCOC(=O)CC12CC3CC(C1)CC(CC(=O)OCCN(C)C)(C3)C2`, the inhibition was 5.06%.
On to `COc1cccc(CNC(=O)c2ccc(S(=O)(=O)N3CCCCC3)cc2)c1`, for which the inhibition is 9.59%.
In the case of `Cc1ccc(S(=O)(=O)Nc2cc(=O)[nH]c(SCC(=O)Nc3ccccc3C(F)(F)F)n2)cc1` it was 5.86%; in that of `CCOC(=O)CC(NC(=O)CCc1c(C)nc2nc(C)nn2c1C)c1ccc(OC(C)C)cc1` (stereo not drawn), 8.74%.
The value for `CCN(CC)Cc1cc(C(C)=O)ccc1OCC(C)C` was -0.12%.
The value for `CCCOc1ccc(N)cc1N` was 18.7%; that for `CCOc1ccc(C(=O)O)cc1OC` was 5.02%.
Take `CCOc1ccc(C(N)=O)cc1OC`: the inhibition was -0.9%.
The value for `COc1ccc2[nH]c3c(c2c1)CCN1C(=O)C(CC(=O)NCCC2=CCCCC2)C[C@H](C(=O)N2CCCCC2)[C@@]31CCc1ccccc1` (stereo partly drawn) was 3.14%; that for `CCc1nc(N)c(C#N)c(-c2ccc(F)cc2)c1C` was 16%.
In the case of `O=C(Nc1ccc(C(F)(F)F)cc1)C1CC(=O)N(c2ccc3c(c2)OCCO3)C1` (stereo not drawn) it was 11.2%.
In the case of `O=C(COC(=O)c1ccccc1O)Nc1ccc(OC(F)F)cc1` it was 6.22%.
For the compound `[O-]/C(=C(\C(=S)Nc1cccc2ccccc12)[n+]1ccccc1)c1ccc(OC(F)F)cc1`, the inhibition is 8.46%.
The value for `Cc1ccc(S(=O)(=O)C2CCCCC2=O)cc1` (stereo not drawn) was 12.8%; that for `Nc1ccc(CCC(=O)N2CCCC2)cc1` was 3.67%.
The value for `O=C(CNC(=O)c1cccc(F)c1)N/N=C/c1cccc([N+](=O)[O-])c1` was 4.45%.
The value for `Cc1c(Cl)c([N+](=O)[O-])nn1Cc1ccc(C(=O)N/N=C\c2cccc(Br)c2)o1` was 6.83%; that for `COc1cc(/C=N/NC(=O)c2cccc([N+](=O)[O-])c2)cc(OC)c1O` was 6.29%.
On to `Cc1ccc(S(=O)(=O)N/N=C/c2ccc(O)c(O)c2)cc1[N+](=O)[O-]`, for which the inhibition was 30.2%.
The value for `O=[N+]([O-])c1cccc(/C=N/NS(=O)(=O)c2ccccc2)c1` was 3.56%; that for `COc1cc(/C=N/NS(=O)(=O)c2ccc(C)c([N+](=O)[O-])c2)cc([N+](=O)[O-])c1O` was 22.1%; that for `Cc1c(Cl)c([N+](=O)[O-])nn1Cc1ccc(C(=O)N/N=C\c2ccccn2)o1` was 3.44%.
In the case of `CCN(CC)c1ccc(/C=N/NS(=O)(=O)c2cccc([N+](=O)[O-])c2)cc1` it was 23.2%.
Take `O=C(C1CCN(S(=O)(=O)N2CCCCC2)CC1)N1CCCCC1`: the inhibition was 6.28%.
In the case of `CC1=C(C(=O)N2CCCC(CCC(=O)NCc3ccc(F)c(F)c3)C2)OCCO1` (stereo not drawn) it was 6.22%; in that of `COc1ccc(/C=N/NC(=O)c2cccc([N+](=O)[O-])c2)cc1O`, 8.06%.
In the case of `COc1ccc(/C=N/NC(=O)c2cccc([N+](=O)[O-])c2)cc1OC` it was 7.73%; in that of `Cc1cccc(NC(=O)CSc2nnc(CNC(=O)c3cccs3)o2)c1C`, 8.9%.
In the case of `CC(C)NC(=O)CSCc1c(F)cccc1Cl` it was 9.25%; in that of `Cc1ccc(-c2nc3cnccn3c2Nc2ccc3c(c2)OCO3)cc1`, 24.2%; in that of `Cc1ccn2c(NCc3ccc4c(c3)OCO4)c(-c3ccc(O)cc3)nc2c1`, 15.5%.
Take `Oc1ccc(-c2nc3ccccn3c2NCc2ccc3c(c2)OCO3)cc1`: the inhibition was 24.6%.
In the case of `Cc1cccc(Nc2c(-c3ccc(N4CCOCC4)cc3)nc3ncccn23)c1` it was 7.86%; in that of `Cc1ccc(-c2nc3ccccn3c2NCc2ccc3c(c2)OCO3)cc1`, 11.7%; in that of `Oc1ccc(-c2nc3ncccn3c2Nc2ccc3c(c2)OCCO3)cc1`, 11.9%.
The value for `S=C1NC[C@H](CC2CCCCC2)N1CC1CCCCC1` was 5.21%; that for `COc1c(C)cc(C(=O)C2CCCN(Cc3cccc4nccnc34)C2)cc1C` (stereo not drawn) was 5.94%; that for `CCCNC(=O)Nc1nnc(C2CC2)s1` was 2.83%.
The value for `Cc1ccc(C(=O)NCCc2ccccc2)cc1S(=O)(=O)N1CCOCC1` was 1.5%.
Take `CCCN(CCC)CCNC(=O)c1cc2c(-c3ccc(Cl)cc3)nn(C)c2s1`: the inhibition was 31.8%.
In the case of `CCN(CC)CCCNC(=O)c1cc2c(-c3ccc(Cl)cc3)nn(C)c2s1` it was 15.3%; in that of `CCOc1ccc(-c2nnc(SCC(=O)O)n2Cc2ccccc2)cc1`, 8.65%.
The value for `COc1ccc(C)cc1NC(=O)C(NCC1CCCO1)c1ccccc1` (stereo not drawn) was 6.45%.
For `COc1ccc(C)cc1NC(=O)CNC(c1ccccc1)c1ccccc1`, the inhibition was 1.89%.
